Source: PubChem BioAssay AID540333 (Southern Research Specialized Biocontainment Screening …, 2011)
Screen size: about 10,000 compounds; about 320 (3.2%) were called active. The list comes from a sample in which actives are over-represented; it also holds similar structures and randomly drawn compounds. Unmarked numbers belong to inactive results. No stated cut-off is given here; in the data, active means CPE inhibition mostly above about 9.1% (no sharp cut-off); inactive means mostly below about 7.2%.

Assay: antivirals protecting cells from dengue CPE – CPE readout, HTS (AID 540333)
Settings: Dengue virus CPE inhibition in host cells, at 20 µM; active compounds read high

Row | Structure (SMILES) | CPE inhibition
1 | Cc1ccc(C2=[N+]([O-])C(C)(C)N(O)C2(C)C)cc1 | inactive
2 | O=C(CSc1nnc(SCc2ccccc2Cl)s1)N/N=C/c1c[nH]c2ccccc12 | 0.645%
3 | COc1ccc(-c2nc(NC(=O)c3ccc(OCC(=O)Nc4ccc(F)cc4)c(OC)c3)sc2C)cc1 | 12.6% (active)
4 | Cc1cnc(C(=O)OCC(=O)Nc2cccc(S(=O)(=O)N3CCCCC3)c2)cn1 | inactive
5 | O=c1nc2s/c(=C\c3ccc(-c4ccccc4[N+](=O)[O-])o3)c(=O)n2nc1-c1ccccc1 | inactive
6 | COc1cc(NC(=O)CN2C(=O)C(c3ccccc3)=NC23CCCCCC3)cc(OC)c1 | 14% (active)
7 | O=[N+]([O-])c1cccc(N/N=C/c2cccc3ccccc23)c1 | 0.555%
8 | C=CCNC(=O)c1c(CSc2ccc(Cl)cc2)noc1C(=O)NCc1ccccc1 | 11.2% (active)
9 | O=C(Nc1ccc(Cl)cc1)c1cccc(N2C(=O)C3C4CCC(C4)C3C2=O)c1 (stereo not given) | 2.71%
10 | COCCNC(=S)N/N=C(\C)c1ccc2cc(OC)ccc2c1 | 0.1%
11 | COc1ccc(CCNC(=O)COC(=O)C2CCCCC2)cc1 | 0.035%
12 | COc1nccnc1NS(=O)(=O)c1ccc(NC(=S)NC(=O)c2ccccc2)cc1 | inactive
13 | O=C1N(c2cccc(Cl)c2)C(c2ccc(Cl)cc2)N2CCCN12 (stereo not given) | 4.13%
14 | O=C1CN(C(=O)COc2ccc(Br)cc2F)c2ccccc2N1 | inactive
15 | Cc1onc(-c2c(F)cccc2Cl)c1C(=O)NC(=S)NC1CCSC1=O (stereo not given) | 2.61%
16 | COC(=O)[C@@]12CCCCN1[C@H](c1ccc(-c3ccccc3)cc1)[C@H]1C(=O)N(C)C(=O)[C@H]12 | 3.82%
17 | N#Cc1ccc(C23CC4(C2)[C@H](CN(P(=O)(c2ccccc2)c2ccccc2)[C@@H]4c2ccccc2)C3c2ccc(Cl)nc2)cc1 (stereo not given in full) | 18.1% (active)
18 | CC1CCC(=O)N(CCSc2ccccc2)CC1 (stereo not given) | 0.29%
19 | CCC(=O)NC(NC(=S)Nc1ccccc1Br)C(Cl)(Cl)Cl (stereo not given) | 0.015%
20 | Cc1ccc(CC2SC(=Nc3ccccc3)N(c3ccccc3)C2=O)cc1 (stereo not given) | 4.75%
21 | Fc1ccccc1NC(=S)NCc1ccc2c(c1)OCO2 | 0.705%
22 | O=C(NCCCN1CCOCC1)c1onc(CSc2ccccn2)c1C(=O)NCCCN1CCOCC1 | inactive
23 | C/C(=N\NC(=S)NCCc1ccccc1)c1ccc(Cl)cc1 | 1.61%

Row | Structure (SMILES) | CPE inhibition
24 | O=C(OC(C(=O)Nc1cccc(C(F)(F)F)c1)c1ccccc1)C1CCCCC1 (stereo not given) | 21.9% (active)
25 | O=C(O)CCN1CC2([N+](=O)[O-])C=CC(=O)C([N+](=O)[O-])(C1)C2CC(=O)c1ccccc1 (stereo not given) | 0.01%
26 | Cc1ccc(NC(=O)OCCN2CCN(S(=O)(=O)c3ccc(C)cc3)CCC2=O)cc1 | 0.55%
27 | CC1=C(C(=O)Nc2ccc(F)c(F)c2)C(c2cccs2)NC(=S)N1 (stereo not given) | 0.675%
28 | Cc1ccc(C)c(N(CC(=O)Nc2ccccc2C(=O)NCc2ccco2)S(=O)(=O)c2ccccc2)c1 | 0.06%
29 | COc1cc(C=Nc2cccc([N+](=O)[O-])c2C)ccc1OC(C)=O | 4.63%
30 | CCOC(=O)c1c(C)[nH]c(C)c1C(=O)COC(=O)/C=C/c1ccc(OC(F)F)cc1 | 10.1% (active)
31 | O=C1c2cccc(OCC(=O)N3CCCc4ccccc43)c2CCN1Cc1ccccc1 | inactive
32 | CC(Nc1cc(N2CCNCC2)ccc1[N+](=O)[O-])c1ccccc1 (stereo not given) | 0.87%
33 | CCn1c(SCC(=O)N2c3ccccc3CCc3ccccc32)nnc1-c1ccc(OC)cc1 | 1.05%
34 | CC(=O)CSc1ccc(C(=O)O)cn1 | 0.685%
35 | Cc1ccc(-c2nn(-c3ccccc3)cc2C(=O)OCC(=O)Nc2ncc(Cl)cc2Cl)cc1 | 0.085%
36 | CCC(C)c1ccccc1NC(=O)COC(=O)c1ccc2[nH]c3c(c2c1)CCCC3 (stereo not given) | 25.9% (active)
37 | Cc1ccc(S(=O)(=O)N/N=C2/CCCCC2C2CCCCC2)cc1[N+](=O)[O-] (stereo not given) | 0.01%
38 | Cc1cccc(-c2nsc(SCC(=O)NCc3ccc4c(c3)OCO4)n2)c1 | 0.255%
39 | COc1ccccc1-n1cc(-c2ccc(Cl)cc2)[nH]c1=O | 0.275%
40 | CCOc1ccc(C(=O)Nc2cc(-c3nc4ccccc4[nH]3)ccc2Cl)cc1[N+](=O)[O-] | inactive
41 | CC(C(=O)NC1CCCc2ccccc21)N1CCN(c2ccc(F)cc2)CC1 (stereo not given) | 0.305%
42 | COc1cc(NC(=O)CSc2nc3c(C)ccc(C)c3cc2C)c(C(=O)O)cc1OC | inactive
43 | O=C1C2C(c3ccccc3)=NN(c3ccccc3)C2C(=O)N1c1ccccc1 (stereo not given) | inactive
44 | CCc1ccc(-c2nc(NC(=O)c3ccc(OCC(=O)Nc4ccc(F)cc4)c(OC)c3)sc2C)cc1 | 0.375%
45 | CCNC(=S)Nc1cc(Cl)ccc1Oc1ccccc1 | 1.55%
